Cav3 T inh = human Cav3.2 channel inhibition, primary screen. Cav3.2-expressing cells, Fluo-4 calcium fluorescence FDSS; hits give low values. B-score at 10 µM. 100,000 compounds, 4% hits;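 active = single-dose well whose peak fluorescence ratio is a statistical outlier from its plate by either plate-standardised score or position-corrected B-score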
CYP2C9 act = CYP2C9 (human) activation; P11712; activation factor at 5 µM; recombinant CYP2C9, luciferin-H conversion, luminescence; hits give high values; factor 1 = untreated enzyme, 0 = blocked; 96,000 compounds, 1.4% hits; AID 1024;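 active = activation factor of 2 or more for CYP2C9 at a 5 µM dose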;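 note: 0 = sulfaphenazole-blocked wells and 1 = vehicle-only wells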
CYP2C9 inhib = inhibitors of human CYP2C9; AID 777; inhibition, % at 5 µM; CYP2C9 Supersomes, luciferin-H conversion, luminescence; P11712; 96,000 compounds, 20% hits;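 active = blocking of liver enzyme CYP2C9 beyond about 50% at 5 µM, limit read from the data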
CYP2C19 act = cytochrome P450 2C19 (human) activation; P33261; recombinant CYP2C19, luciferin-H EGE luminescence; hits give high values; 0 = fully inhibited enzyme, 1 = untreated enzyme; activation factor at 5 µM; 96,000 tested, under 10 active;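 active = activation factor of at least 2 at 5 µM in the primary screen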;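 note: 0 = wells with 2.5 mM tranylcypromine and 1 = vehicle-only wells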
CYP2C19 inh = blocks human cytochrome P450 2C19; CYP2C19 Supersomes, luciferin-H EGE luminescence, 30 min; inhibition, % at 5 µM; 96,000 compounds, 21% hits;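 active = CYP2C19 inhibition above a set limit at 5 µM in the primary screen, cut at about 50% in these data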;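 note: plate controls were negative control wells for no effect and 2.5 mM tranylcypromine positive control for full effect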
Numbers without * were called inactive; · = no result shown. Sampled rows, rich in hits. Any-hit rate of the full collection: about 27%.

SMILES	Cav3 T inh	CYP2C9 act	CYP2C9 inhib	CYP2C19 act	CYP2C19 inh
Cn1c(SCC(=O)N2CCOCC2)nc(O)cc1=O	0.28	0.9	5.3	1	0.3
Cn1nc(-c2ccc(Cl)cc2)c2cc(C(=O)N3CCN(c4ccccc4)CC3)sc21	-0.973	0.2	84.3*	0.6	38.4
CCOC(=O)C1=C(N)n2c(s/c(=C\c3cccnc3)c2=O)=C(C(=O)OC)C1c1cccnc1 (stereo not given)	1.78	·	·	·	·
COc1ccc(C(=O)Cn2nnc(-c3ccccc3NC(=O)c3ccco3)n2)cc1	0.3	0.8	16.6	0.9	9.9
CCN(CC)c1ccc(C(=S)N2CCN(c3ccccc3)CC2)cc1	-2.03	1	1.5	0.8	23.5
CN1C(=O)CSc2ccc(NC(=O)NCc3ccco3)cc21	0.624	1	1.7	1	2.4
N#Cc1cccc(NC(=O)CN2NS(=O)(=O)c3ccccc3C2=O)c1	0.0782	0.8	17.0	0.9	10.4
CCCOC(=O)CSc1nc(N)c(C#N)c(CC)c1C#N	-0.00344	1	4.0	0.8	24.7
CC(C)[C@@H](C(=O)OCC(=O)Nc1ccc2c(c1)OCO2)N1C(=O)c2ccccc2C1=O	-4.06	0.6	44.6	0.4	58.3*
O=C1c2cccc3c(N4CCCCC4)ccc(c23)C(=O)N1c1ccccn1	-6.92*	0.7	34.3	0.5	49.3
COc1cc(OC)cc(C(=O)NCCNC(=O)c2ccccc2)c1	·	0.5	46.4	0.5	53.3*
O=C(CSc1nnc(-c2ccco2)n1Cc1ccccc1)c1ccc(F)cc1	-1.42	0.1	92.1*	0	96.4*
O=C(NCCCCc1ccccc1)C12CN(Cc3ccccc3)CC1C(c1cccc([N+](=O)[O-])c1)=NO2 (stereo not given)	-2.35	0.9	13.2	0.8	16.8
O=C(NCc1ccco1)c1ccc(Br)s1	0.0561	0.6	37.3	0.3	69.7*
CC(C)C(NC(=O)OCc1ccccc1)C(=O)OCC(=O)NCc1ccco1 (stereo not given)	1.19	1	0.6	0.7	26.1
Cc1nn(-c2ccccc2)c2sc(C(=O)O)cc12	-0.636	1.2	-15.7	1	-3.1
CCOc1ccc(CCNC(=O)C2CCN(c3nn4c(=O)cc(C)nc4s3)CC2)cc1	0.755	0.4	64.7*	0.8	23.2
Brc1ccc(-n2cccc2/C=N/n2cnnc2)cc1	0.0755	0.5	52.8*	0.3	74.4*
Cc1nnc(SCc2ccccc2)nc1/C=C/NOCc1ccc(Cl)cc1Cl	-0.0219	0.1	88.3*	0.2	79.0*
CCC(CC)C1C(C#N)=C(N)Oc2n[nH]c(-c3ccccc3)c21 (stereo not given)	0.43	1.2	-22.2	0.4	57.0*
Cc1cccc2cc(COC(=O)c3cccnc3)c(=O)[nH]c12	0.131	0.6	38.6	0.5	51.7*
CCC1=NN=C(c2ccc(F)cc2)C(c2c[nH]c3ccccc23)N1O (stereo not given)	-1.64	·	·	·	·
C=CCSc1nc2nc(C)cc(C)n2n1	-0.0574	1.2	-20.8	1.1	-7.3
Cc1ccc(-n2nc3c(c2NC(=O)c2c(-c4ccccc4Cl)noc2C)CSC3)cc1	-6.01*	0.6	37.4	0.8	22.2
Cc1c(C)n(CC(O)CN2CCCCCC2)c2ccccc12 (stereo not given)	0.97	1	3.7	0.3	71.7*
SMILES	Cav3 T inh	CYP2C9 act	CYP2C9 inhib	CYP2C19 act	CYP2C19 inh
Oc1ccccc1C1=Nc2ccccc2N=C(c2cccs2)C1	-0.181	0.6	37.7	0.8	23.2
CSc1nnnn1-c1ccc(C(=O)OCC(=O)N2CCOCC2)cc1	-0.00938	1.2	-17.7	1.1	-11.3
COC(=O)c1cc(CSc2nc3ccccc3[nH]2)oc1C	-1.19	0.1	86.9*	0	98.1*
N=c1c2c3c(sc2ncn1CCN1CCOCC1)CCCCC3	0.521	1.1	-14.1	1.1	-14.2
CCCCn1nnnc1NCc1cc(OC)c(OC)cc1OC	-0.123	0.7	31.5	0.4	60.7*
COC(=O)C1=C(C)NC(=O)NC1c1ccccc1 (stereo not given)	-2.43	·	·	·	·
COc1ccc(N2C(=O)C3CCCN3C2c2ccc(F)cc2)cc1Cl (stereo not given)	-1.59	·	·	·	·
CC(C)(C)NC(=O)NC(=O)COc1ccccc1C#N	-0.213	0.6	44.4	0.5	50.7*
O=C(Oc1ccc2c3c(c(=O)oc2c1)CCCC3)c1ccco1	·	2.1*	-114.0	0.8	23.7
O=C(NCCc1ccccc1)c1ccc2c(c1)N(Cc1ccccc1)C(=O)CS2=O (stereo not given)	1.11	0.1	86.3*	0.5	48.2
O=C(Nc1ccccc1N1CCN(C(=O)c2ccc(Cl)cc2)CC1)c1cc2ccccc2o1	-3.11*	0.1	91.8*	0.2	75.1*
CCS(=O)(=O)NC(C)C(c1cccs1)N1CCN(c2ccc(F)cc2)CC1 (stereo not given)	-0.196	0.8	18.9	0.6	36.2
COc1ccc(-c2csc(C3=C(O)CN(Cc4ccc(Cl)cc4)C3=N)n2)cc1OC	-0.146	0.1	89.4*	0.6	42.9
CCOc1ccc(-n2c(SCC(=O)Nc3ccccc3C)n[nH]c2=O)cc1	-0.538	1.2	-23.9	0.8	20.5
O=C(CCSc1nnc2scc(-c3ccccc3)n12)Nc1nc(-c2ccccc2)ns1	-4.65*	0.7	31.6	0.9	12.9
Cn1cccc1CNC(=O)Nc1ccc(Cl)cc1	-0.92	0.8	22.7	0.4	59.3*
COCCOC(=O)C1=C(C)NC2=C(C(=O)CCC2)C1c1cc2c(cc1Br)OCO2 (stereo not given)	-1.26	0.2	78.7*	0	96.4*
O=C(NCCc1c[nH]c2ccccc12)C(=O)NCC1OCCN1S(=O)(=O)c1ccc(F)cc1 (stereo not given)	-5.89*	·	·	·	·
COC(=O)C1CCN(c2nc3ccccc3nc2C(C#N)C(=O)OCC(C)C)CC1 (stereo not given)	-3.4	0.5	47.8	0.7	34.5
Cc1cccc(OCCCn2c(CCNC(=O)C(C)C)nc3ccccc32)c1	-1.14	·	·	·	·
O=C(CN1CCN(C2CCCCC2)CC1)c1ccc2cc[nH]c2c1	·	0.9	14.5	0.9	7.4
CCS(=O)(=O)N1CCCC(C(=O)NC2CCCC2)C1 (stereo not given)	-0.35	0.9	5.4	0.8	20.8
CC(C)(C)N1OC2CC1c1nc3ccccc3n1C2 (stereo not given)	0.00325	·	·	·	·
O=C1CC(N2CCN(c3ccc(F)cc3)CC2)C(=O)N1Cc1cccs1 (stereo not given)	0.37	0.7	32.6	0.7	29.5
OCCCn1c(C2CCCN2c2nc(-c3ccc(Cl)cc3)cs2)nc2cc(C(F)(F)F)ccc21 (stereo not given)	-0.511	·	·	·	·
CCOc1nc(-c2ccc(Cl)cc2Cl)ccc1C#N	-0.501	1	1.1	0.6	40.1
CN1CCN(C(=O)c2ccc(COc3ccc(Cl)cc3Cl)cc2)CC1	0.169	1	-1.8	1.1	-6.7
Cc1ccccc1CNC(=O)Nc1cccs1	0.64	0.5	45.4	0.3	72.0*
Cc1noc(C)c1CSc1ncnc2ccccc12	-0.0156	0.1	86.1*	0	96.2*
O=C(CN(c1ccc2c(c1)OCCO2)S(=O)(=O)c1ccccc1)NCc1ccco1	0.488	0.4	61.5*	0.3	70.7*

High-throughput results: PubChem, several laboratories
